# Source: PubChem BioAssay (EPA / NIEHS)
# Activity calls are given as the source filed them. The calls were made as follows: active = hit-call score of the fitted dose curve at least 0.9, where 1 is the maximum; inactive = score below 0.9.
# Assay: IUF_NPC2c_oligodendrocyte_migration_120hr: Leibniz Research Institute for Environmental Medicine (IUF) 120-hour Neural Progenitor Cell Migration Assay for Oligodendrocyte Migration (NPC2c) (AID 2284297);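 also: O4-positive oligodendrocyte migration distance divided by radial glia migration distance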
# Summary of the method: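 Exposure runs 5 days from differentiation onset at 37C, seven concentrations plus solvent control, DMSO at most 0.1%, applied to primary hNPC spheres on laminin. After fixation, O4 immunostaining gives oligodendrocyte distance from the sphere core, relative to radial glia migration.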
SMILES,AC50,outcome
CCC[CH2][Sn]([Cl])([CH2]CCC)[CH2]CCC,325 nM (active),–
O=P(OCCCl)(OCCCl)OCCCl,–,inactive
CCCCOC(=O)c1ccccc1C(=O)OCc1ccccc1,–,inactive
OCCOCCO,–,inactive
CC(C)(C)C(O)(CCc1ccc(Cl)cc1)Cn1cncn1 (centres undefined),–,inactive
COC(=O)Nc1nc2ccccc2[nH]1,–,inactive
COP(=S)(OC)SCN1C(=O)c2ccccc2C1=O,–,inactive
CNC(=O)Oc1cccc2c1OC(C)(C)C2,–,inactive
CC(C)COC(=O)c1ccccc1C(=O)OCC(C)C,–,inactive
[O-][Cl+]O,–,inactive

# Assay: IUF_NPC2a_radial_glia_migration_120hr: Leibniz Research Institute for Environmental Medicine (IUF) 120-hour Neural Progenitor Cell Migration Assay for Radial Glia Migration (NPC2a) (AID 2284298)
# Summary of the method: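 Migration distance in um, sphere core edge to migration-area edge, derived by nuclei-density algorithm from Hoechst images after 120 h compound exposure. Primary hNPC spheres differentiated on poly-D-lysine/laminin in N2 medium, 37C; medium half-replaced day 3.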
SMILES,AC50,outcome
CCC[CH2][Sn]([Cl])([CH2]CCC)[CH2]CCC,370 nM (active),–
O=P(OCCCl)(OCCCl)OCCCl,–,inactive
CCCCOC(=O)c1ccccc1C(=O)OCc1ccccc1,–,inactive
OCCOCCO,–,inactive
COC(=O)Nc1nc2ccccc2[nH]1,11300 nM (active),–
COP(=S)(OC)SCN1C(=O)c2ccccc2C1=O,–,inactive
CNC(=O)Oc1cccc2c1OC(C)(C)C2,–,inactive
CC(C)COC(=O)c1ccccc1C(=O)OCC(C)C,–,inactive
[O-][Cl+]O,–,inactive
